Several values for one entry are separate records, joined by “and”; a condition that tells them apart may be missing. Equal entries are not always repeated. Records with an inconclusive call do not appear. Activity calls are given as the source filed them. Unless noted, calls come from the whole dose curve. Peptide text beside a SMILES is read from it.

The results in this text go back to PubChem BioAssay (NCATS).

Test [1] addresses Estrogen receptor (Homo sapiens) (UniProt P03372). Kind of test: qHTS assay for small molecule agonists of estrogen receptor alpha signaling (AID 588514).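 Note: 0% = vehicle only and 100% = reference agonist; nearly all actives have a fitted effect of over 70% in size.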 An outline of the steps: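 Read-out: CCF4 fluorescence from a beta-lactamase reporter in ER-alpha-UAS-bla HEK 293 cells after 18 hrs of compound exposure at 37 C. Normalized to 20 nM 17-beta-estradiol (100%) and DMSO (0%).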
(Quantitative high-throughput screening tests each substance at several concentrations.)

The target of test [2] is Androgen receptor (Homo sapiens) (UniProt P10275). Put plainly: qHTS assay for small molecule agonists of androgen receptor signaling (AID 588515; active = well fitted curve in the direction sought with a large enough effect in the signal ratio, with a control signal flat; the % refers to the signal ratio; note: % is set by controls: 0 for no effect and ±100 for the full control effect). The settings on record: AR-UAS-bla HEK293, beta-lactamase ratio, agonist 16 h; stronger effect = higher value. An outline of the steps:
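Stimulation of an AR-responsive β-lactamase reporter in GripTite HEK293 cells was measured after 16 h compound exposure at 37 °C, via CCF4 fluorescence after 2 h RT. EC50 from Hill fits, normalized to R1881 at 30 nM.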

For test [3] the target is unchanged. Kind of test: qHTS assay for small molecule antagonists of androgen receptor signaling (AID 588516; active = well fitted curve in the direction sought with a large enough effect in the signal ratio, with a control signal flat, not every such curve was filed as active; the % refers to the signal ratio; note: % is set by controls: 0 for no effect and ±100 for the full control effect). The method in brief: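 Antagonist-mode qHTS: inhibition of R1881 (10 nM)-driven beta-lactamase expression in GripTite HEK 293 cells is measured after 16 h; values are Hill-derived IC50s normalized between R1881 and DMSO wells.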
Test [4] deals with Bile acid receptor (Homo sapiens) (UniProt Q96RI1). Kind of test: qHTS assay for small molecule antagonists of farnesoid X receptor signaling (AID 588526). Note: % is set by controls: 0 for no effect and ±100 for the full control effect. An outline of the steps:
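Concentration-response titrations were fitted to the Hill equation for half-maximal inhibition and maximal response, with data normalised to 50 uM chenodeoxycholic acid and DMSO control wells. Cells: FXR-UAS-bla HEK293T, dialyzed FBS.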

Test [5] is described as follows: qHTS assay for small molecule antagonists of peroxisome proliferator-activated receptor delta signaling (AID 588535; active = well fitted inhibition curve with a large enough effect in the signal ratio, with a control signal flat, not every such curve was filed as active; the % refers to the signal ratio;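 for max response: cells co-treated with a PPAR-delta agonist as stimulator during compound exposure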). The conditions noted are these: HEK293T PPARd-UAS-bla, beta-lactamase FRET ratio, 18 h; 460 nm channel. The method in brief:
(§1)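 Compounds tested in titration on PPAR-delta-UAS-bla HEK293T cells grown in charcoal/dextran-stripped serum (2%); beta-lactamase activity read via CCF4 emission at 460 and 530 nm.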

The target of test [6] is Peroxisome proliferator-activated receptor delta (Homo sapiens) (UniProt Q03181). The description is as above. An outline of the steps: as §1
Test [7] concerns the target Glucocorticoid receptor (Homo sapiens) (UniProt P04150). Kind of test: qHTS assay for small molecule agonists of glucocorticoid receptor signaling (AID 588532; active = well fitted curve in the direction sought with a large enough effect in the signal ratio, with a control signal flat; the % refers to the signal ratio;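 note: 100% = dexamethasone at 0.1 µM and 0% = DMSO only wells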). The settings on record: HeLa MMTV-bla, beta-lactamase ratio, agonist, 18 h; stronger effect = higher value; percent of dexamethasone control, DMSO zero. The method in brief: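 Stimulation of a glucocorticoid response element-driven beta-lactamase gene was measured in HeLa cells. Responses were scaled between DMSO basal and 0.1 uM dexamethasone, then fitted for half-maximal stimulation.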

The target in test [8] is Peroxisome proliferator-activated receptor gamma (Homo sapiens) (UniProt P37231). Kind of test: qHTS assay for small molecule agonists of peroxisome proliferator-activated receptor gamma signaling (AID 588536; active = well fitted curve in the direction sought with a large enough effect in the signal ratio, with a control signal flat, not every such curve was filed as active; the % refers to the signal ratio;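 note: 0% = DMSO basal wells and 100% = rosiglitazone at 2 µM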). The method in brief:
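Beta-lactamase reporter read-out: CCF4 fluorescence (ex 405, em 460/530 nm) after 2 h at RT. HEK293 GeneBLAzer cells were treated for 16 h at 37 C. Hill fits gave EC50 and efficacy versus 2 uM rosiglitazone (100%) and DMSO (0%).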

Test [9] has the same target. Put plainly: qHTS assay for small molecule antagonists of peroxisome proliferator-activated receptor gamma signaling (AID 588537; active = well fitted inhibition curve with a large enough effect in the signal ratio, with a control signal flat, not every such curve was filed as active; the % refers to the signal ratio;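 note: reporter cells co-stimulated with 50 nM rosiglitazone agonist during compound treatment; % of control where 0% means no effect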). The method in brief: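 HEK293 cells, PPAR-gamma-UAS-bla, 3000/well. Pre-incubation 6-6.5 h, 37 C. Compound titration with rosiglitazone 50 nM final, 16 h. CCF4 dye, 2 h RT, dual-emission fluorescence.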
In test [10] the target is Vitamin D3 receptor (Homo sapiens) (UniProt P11473). Kind of test: qHTS assay for small molecule antagonists of vitamin D receptor signaling (AID 588541).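 Note: receptor activated by calcitriol during compound treatment; series mostly up to about 77 µM; % is set by controls: 0 for no effect and ±100 for the full control effect.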 The method in brief: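 VDR-UAS-bla HEK293T cells (2000/well, 2% charcoal-stripped FBS) were treated with titrated compounds plus 1-alpha,25-dihydroxyvitamin D3 (50 nM or 3 nM final) for 16 h at 37 C. CCF4 beta-lactamase fluorescence was read; Hill fits gave IC50.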
Sequence of Vitamin D3 receptor (Homo sapiens) (P11473 whole entry, looked up): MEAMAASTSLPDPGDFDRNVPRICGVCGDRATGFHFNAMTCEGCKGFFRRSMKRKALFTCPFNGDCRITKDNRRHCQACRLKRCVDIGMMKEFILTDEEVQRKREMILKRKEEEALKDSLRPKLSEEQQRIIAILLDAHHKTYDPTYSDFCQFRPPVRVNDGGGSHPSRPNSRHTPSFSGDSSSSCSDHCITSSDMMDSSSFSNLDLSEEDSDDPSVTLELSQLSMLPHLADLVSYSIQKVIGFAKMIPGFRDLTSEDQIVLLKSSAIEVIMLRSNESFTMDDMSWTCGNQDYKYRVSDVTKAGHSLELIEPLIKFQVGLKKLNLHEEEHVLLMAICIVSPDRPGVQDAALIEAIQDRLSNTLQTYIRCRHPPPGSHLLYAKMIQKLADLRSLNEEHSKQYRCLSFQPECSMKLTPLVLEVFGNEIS

Sequence of Glucocorticoid receptor (Homo sapiens) (P04150 whole entry, looked up): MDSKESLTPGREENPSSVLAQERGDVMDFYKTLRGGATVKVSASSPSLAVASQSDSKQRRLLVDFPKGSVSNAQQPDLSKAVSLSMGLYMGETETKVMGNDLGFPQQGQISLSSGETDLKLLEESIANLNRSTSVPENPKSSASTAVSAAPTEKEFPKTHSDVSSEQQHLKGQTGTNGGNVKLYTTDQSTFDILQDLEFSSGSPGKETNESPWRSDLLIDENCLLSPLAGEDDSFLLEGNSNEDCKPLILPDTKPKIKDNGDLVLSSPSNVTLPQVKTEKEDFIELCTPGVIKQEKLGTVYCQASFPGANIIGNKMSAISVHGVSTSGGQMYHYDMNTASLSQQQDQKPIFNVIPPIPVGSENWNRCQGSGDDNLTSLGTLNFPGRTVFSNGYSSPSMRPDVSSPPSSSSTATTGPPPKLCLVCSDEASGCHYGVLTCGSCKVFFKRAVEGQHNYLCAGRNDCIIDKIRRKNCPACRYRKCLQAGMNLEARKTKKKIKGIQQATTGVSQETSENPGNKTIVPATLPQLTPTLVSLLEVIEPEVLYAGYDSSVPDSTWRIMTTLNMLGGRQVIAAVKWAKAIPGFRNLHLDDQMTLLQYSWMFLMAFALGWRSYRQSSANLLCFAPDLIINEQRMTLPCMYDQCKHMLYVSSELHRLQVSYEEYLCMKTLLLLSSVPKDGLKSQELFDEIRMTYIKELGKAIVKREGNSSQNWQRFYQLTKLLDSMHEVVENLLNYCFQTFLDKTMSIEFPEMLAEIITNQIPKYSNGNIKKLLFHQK
Sequence of Bile acid receptor (Homo sapiens) (Q96RI1 whole entry, looked up): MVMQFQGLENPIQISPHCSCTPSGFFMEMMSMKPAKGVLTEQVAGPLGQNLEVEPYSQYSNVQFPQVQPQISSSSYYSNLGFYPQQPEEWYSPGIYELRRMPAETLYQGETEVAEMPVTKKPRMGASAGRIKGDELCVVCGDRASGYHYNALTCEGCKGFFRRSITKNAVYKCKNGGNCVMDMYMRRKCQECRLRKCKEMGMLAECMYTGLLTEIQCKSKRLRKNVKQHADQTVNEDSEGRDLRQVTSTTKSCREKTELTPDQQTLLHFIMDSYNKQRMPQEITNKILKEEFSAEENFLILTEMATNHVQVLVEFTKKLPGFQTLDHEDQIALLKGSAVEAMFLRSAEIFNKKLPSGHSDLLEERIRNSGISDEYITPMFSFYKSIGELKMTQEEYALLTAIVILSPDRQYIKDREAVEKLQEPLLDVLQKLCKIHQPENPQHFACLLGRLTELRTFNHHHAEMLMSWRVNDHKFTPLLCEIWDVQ
Sequence of Androgen receptor (Homo sapiens) (P10275 whole entry, looked up): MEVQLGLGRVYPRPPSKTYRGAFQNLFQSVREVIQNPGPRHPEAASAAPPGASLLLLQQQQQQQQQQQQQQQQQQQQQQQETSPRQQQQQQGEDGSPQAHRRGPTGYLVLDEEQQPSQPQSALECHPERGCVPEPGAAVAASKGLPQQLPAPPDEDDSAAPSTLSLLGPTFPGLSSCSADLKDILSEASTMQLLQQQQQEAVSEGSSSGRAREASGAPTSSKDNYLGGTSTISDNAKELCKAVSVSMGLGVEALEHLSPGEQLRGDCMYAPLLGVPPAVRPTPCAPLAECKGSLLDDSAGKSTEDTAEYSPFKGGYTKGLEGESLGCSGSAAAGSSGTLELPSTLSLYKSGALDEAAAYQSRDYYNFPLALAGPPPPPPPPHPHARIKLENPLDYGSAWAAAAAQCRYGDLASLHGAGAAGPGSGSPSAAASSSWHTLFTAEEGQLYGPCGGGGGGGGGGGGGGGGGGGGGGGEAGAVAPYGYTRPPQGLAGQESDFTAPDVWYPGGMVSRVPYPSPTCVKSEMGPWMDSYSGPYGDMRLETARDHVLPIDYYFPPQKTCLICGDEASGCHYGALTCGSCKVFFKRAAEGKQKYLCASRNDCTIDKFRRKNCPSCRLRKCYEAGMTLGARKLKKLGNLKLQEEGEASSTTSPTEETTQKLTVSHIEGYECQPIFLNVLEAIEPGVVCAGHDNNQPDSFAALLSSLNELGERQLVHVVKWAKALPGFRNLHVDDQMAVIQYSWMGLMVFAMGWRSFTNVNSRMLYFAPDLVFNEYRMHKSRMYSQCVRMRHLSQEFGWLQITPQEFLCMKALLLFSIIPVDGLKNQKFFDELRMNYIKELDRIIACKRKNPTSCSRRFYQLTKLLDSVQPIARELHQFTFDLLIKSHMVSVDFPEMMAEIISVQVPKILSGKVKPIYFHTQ
Sequence of Estrogen receptor (Homo sapiens) (P03372 whole entry, looked up): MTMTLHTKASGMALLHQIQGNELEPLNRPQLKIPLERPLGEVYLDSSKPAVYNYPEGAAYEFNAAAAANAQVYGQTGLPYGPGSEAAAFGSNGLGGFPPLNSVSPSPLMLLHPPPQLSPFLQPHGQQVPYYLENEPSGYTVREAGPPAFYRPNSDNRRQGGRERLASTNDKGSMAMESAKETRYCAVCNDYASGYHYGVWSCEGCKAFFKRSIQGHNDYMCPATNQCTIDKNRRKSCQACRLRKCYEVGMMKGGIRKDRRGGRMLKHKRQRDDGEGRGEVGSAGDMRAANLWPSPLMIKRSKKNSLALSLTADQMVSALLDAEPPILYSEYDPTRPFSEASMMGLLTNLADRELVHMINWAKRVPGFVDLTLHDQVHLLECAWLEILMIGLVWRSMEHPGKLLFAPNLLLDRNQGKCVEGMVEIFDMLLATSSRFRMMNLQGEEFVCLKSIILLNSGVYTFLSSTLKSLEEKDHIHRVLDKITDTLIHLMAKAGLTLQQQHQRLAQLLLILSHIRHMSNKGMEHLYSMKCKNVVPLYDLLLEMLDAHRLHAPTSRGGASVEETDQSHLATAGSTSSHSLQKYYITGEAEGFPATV
Sequence of Peroxisome proliferator-activated receptor gamma (Homo sapiens) (P37231 whole entry, looked up): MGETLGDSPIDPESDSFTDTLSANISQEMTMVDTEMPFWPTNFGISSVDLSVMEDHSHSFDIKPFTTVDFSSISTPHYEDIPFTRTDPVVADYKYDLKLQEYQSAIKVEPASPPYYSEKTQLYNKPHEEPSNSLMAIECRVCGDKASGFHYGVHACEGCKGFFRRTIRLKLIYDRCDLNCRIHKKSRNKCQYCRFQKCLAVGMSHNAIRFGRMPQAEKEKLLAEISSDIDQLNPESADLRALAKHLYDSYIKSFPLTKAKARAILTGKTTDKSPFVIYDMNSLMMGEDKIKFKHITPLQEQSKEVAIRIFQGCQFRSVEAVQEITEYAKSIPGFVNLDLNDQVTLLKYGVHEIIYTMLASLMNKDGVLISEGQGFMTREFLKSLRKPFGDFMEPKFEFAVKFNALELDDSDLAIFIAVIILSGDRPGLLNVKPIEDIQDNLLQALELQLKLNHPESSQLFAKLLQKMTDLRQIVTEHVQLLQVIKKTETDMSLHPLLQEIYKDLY
Sequence of Peroxisome proliferator-activated receptor delta (Homo sapiens) (Q03181 whole entry, looked up): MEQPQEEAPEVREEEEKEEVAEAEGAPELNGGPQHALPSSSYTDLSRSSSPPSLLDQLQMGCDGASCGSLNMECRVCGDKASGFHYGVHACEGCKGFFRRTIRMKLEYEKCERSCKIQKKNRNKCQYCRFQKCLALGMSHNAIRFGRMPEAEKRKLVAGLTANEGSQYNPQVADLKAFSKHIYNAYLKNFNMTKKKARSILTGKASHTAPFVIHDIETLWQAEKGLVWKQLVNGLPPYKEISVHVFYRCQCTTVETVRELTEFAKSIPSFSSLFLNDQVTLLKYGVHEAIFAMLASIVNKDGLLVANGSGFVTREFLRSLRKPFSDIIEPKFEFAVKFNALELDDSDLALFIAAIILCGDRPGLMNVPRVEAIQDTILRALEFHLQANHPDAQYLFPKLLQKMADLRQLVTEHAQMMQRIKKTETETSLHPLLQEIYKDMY

`Cc1ccc(C)c(OCCCC(C)(C)C(=O)O)c1`: the result in test [1], in test [3], in test [4] and in test [6] was inactive. In addition, in test [2], the activation was 4.9% (inactive) and 2.29% (inactive). Besides, the max response in test [5] is 34%.
As for `COC(=O)[C@H](Cc1ccccc1)NC(=O)[C@@H](N)CC(=O)O` (H-Asp-Phe-OMe), the outcome in [1], in test [4], in [6] and in test [8] was inactive. In test [7], the activation is -0.956% (inactive) and -8.82% (inactive). For the same molecule, the max response in [5] was -1.9% and 6.72%. In test [9], the Potency entry is “inactive”.
As to `CCc1nc(N)nc(N)c1-c1ccc(Cl)cc1`, the outcome in [1], in [6] and in test [10] was inactive. Further, in test [7], the activation was 6.7% (inactive) and -0.85% (inactive). Further, the max response in test [5] is -4.91%.
With `CCN(CC)C(=S)SSC(=S)N(CC)CC`, the molecule was classed as inactive in test [1], in [3] and in test [8]. Further, the activation in [2] was 6.34% (inactive); in test [7] it was 3.99% (inactive). Besides, the Potency entry in test [9] was “inactive”.
Consider `CNC[C@H](O)c1ccc(O)c(O)c1`, for which the molecule was called inactive in test [1], in test [8] and in test [10]. For the same molecule, the Potency result in test [9] was “inactive”.
With `CN(C)c1ccc2nc3ccc(=[N+](C)C)cc-3sc2c1`, the call in test [1] and in test [8] was inactive.
As for `CCCCC(CC)COC(=O)C(C#N)=C(c1ccccc1)c1ccccc1` (stereo unspecified), the activation in test [7] was -1.93% (inactive). Also, the max response in test [5] is -3.97%. In addition, the molecule was classed as inactive in [6] and in [10].
Turning to `CCCc1cc(=O)[nH]c(=S)[nH]1`, the molecule was called inactive in test [1], in test [6] and in test [8]. The max response in test [5] is 15.2% and -59%. Further, the Potency result in [9] was “inactive”.
As for `Nc1ccc(S(N)(=O)=O)cc1`, the activation in test [7] was 9.11% (inactive).
`Cc1cc(O)c2c(c1)C(=O)c1cc(O)cc(O)c1C2=O`: the activation in [7] was -3.03% (inactive) and -5.65% (inactive).
Turning to `CC1(C)NC(=O)N(c2ccc([N+](=O)[O-])c(C(F)(F)F)c2)C1=O`, the molecule was classed as inactive in [4], in test [8] and in [10]. For the same molecule, the Potency result in [9] is “inactive”.
Regarding `NS(=O)(=O)c1cc(C(=O)O)c(NCc2ccco2)cc1Cl`, the molecule was called inactive in test [1], in test [6], in test [8] and in test [10]. Besides, the max response in test [5] is -4.16% and 9.44%. The Potency result in [9] is “inactive”.
